The subject of assay [1] is Wnt5a (protein binding on small-molecule microarray). Nature of the assay: Wnt5a binders on small-molecule microarray, primary screen, biophysical, 635/667 nm fluorescence (AID 1142).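 Further: fluorescence read at 667 nm with signal to noise per printed feature.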 The settings on record: 635 nm fluorescence, higher = more signal.
The nature of assay [2]: cell viability in Huh7 cells, primary screen, cytotoxicity control for HCV replication inhibitor project, CellTiter-Glo luminescence, basal, 48 h (AID 1143).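 Further: Huh7 hepatoma cells carrying a hepatitis C replication reporter with no stimulus; test concentration not given here.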 The settings on record: Huh7 HCV replicon, higher = more signal, called active from +8 up or from −8 down. On the technique in general: In ATP-based viability assays light output follows the ATP content of the culture.

A short description of assay [3]: CREB reporter modulators without forskolin, primary screen, cell-based, PC12, CRE-LacZ reporter, unstimulated (AID 1145). The settings on record: no forskolin, luminescence, 4.5 h, higher = more signal, called active from +8 up or from −8 down.
Assay [4] in a line: CREB reporter modulators under forskolin, primary screen, cell-based, PC12, CRE-LacZ reporter, forskolin-stimulated (AID 1146).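 Further: PC12 cells with 6xCRE LacZ reporter stimulated by forskolin 10 µM; beta-galactosidase reporter signal reflecting CREB driven transcription.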 The settings on record: luminescence, 4.5 h, higher = more signal, called active from +8 up or from −8 down.
Assay [5] concerns the target Streptavidin (Streptomyces avidinii) (UniProt P22629). Nature of the assay: streptavidin binders on small-molecule microarray, primary screen, artefact control for SMM compound annotation, biophysical, 635/667 nm fluorescence (AID 1147).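 Further: signal reflects streptavidin binding to arrayed compounds as a control protein.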 The settings on record: streptavidin binding, higher = more signal.
Assay [6] is described as follows: small-molecule binders of probe aInhba, primary screen, biochemical, small-molecule microarray, 635/667 nm fluorescence (AID 1148).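 Further: score merges 667nm spot fluorescence with signal-to-noise for antibody binding to printed compounds.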 The settings on record: higher = more signal.
Assay [7] deals with Torsin-1A (Homo sapiens) (UniProt O14656). The assay is described as follows: torsin A binders from cell lysate, primary screen, small-molecule microarray, wild-type, 635/667 nm (AID 1149). The settings on record: COS7 hTOR1A-WT lysate, 635 nm fluorescence, higher = more signal.
Assay [8] shares this target. Nature of the assay: small-molecule binders of mutant TOR1A in lysate, primary screen, cell lysate, small-molecule microarray, COS7 lysate, 635/667 nm fluorescence (AID 1150).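 Further: score pools 667 nm emission and signal to noise measuring lysate protein binding.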 The settings on record: COS7 hTOR1A mutant lysate, 635 nm fluorescence, higher = more signal.
For assay [9], the system named is Sonic hedgehog protein (Shh). The assay is described as follows: small-molecule binders of Shh protein, primary screen, biochemical, small-molecule microarray, 635/667 nm fluorescence (AID 1151).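 Further: Shh protein binding to compounds spotted on small-molecule microarray slides; score combines spot fluorescence intensity with signal-to-noise across triplicate slides.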 The settings on record: small-molecule microarray binding, 635 nm fluorescence; higher = more signal.
Assay [10] can be described thus: E. coli DRC41 culture turbidity changes, primary screen, E. coli filamentation inducer project, strain DRC41, OD650, 48 h (AID 1152).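 Further: E. coli MC1000 strain DRC41 lacking acrAB efflux pump and sulA.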 The settings on record: E. coli DRC41 (acrAB sulA), higher = more signal, called active from +8 up or from −8 down.
Assay [11] is described as follows: small-molecule binders of probe aLefty1, primary screen, biochemical, small-molecule microarray, 635/667 nm fluorescence (AID 1153).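 Further: score merges spot fluorescence with signal-to-noise ratio from the scanned slide images.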 The settings on record: higher = more signal.
Assay [12] can be described thus: PSAC antagonists in infected red cells, primary screen, cell-based, P. falciparum Indochina, OD700, 1 h (AID 1154). The settings on record: P. falciparum Indochina infected RBC osmotic lysis, higher = more signal, called active from +8 up or from −8 down.
Assay [13] in a line: PSAC antagonists in infected red cells, primary screen, cell-based, P. falciparum Indochina, OD700, 2 h (AID 1155).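 Further: lysis reports solute entry through the parasite surface anion channel PSAC; channel blockers reduce lysis of infected cells.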 The settings on record: P. falciparum Indochina infected erythrocytes, osmotic lysis OD700; higher = more signal, called active from +8 up or from −8 down.
Assay [14] in a line: osmotic lysis modulators in infected erythrocytes, primary screen, PSAC antagonist project, cell-based, P. falciparum Indochina, OD700, 3 h (AID 1156). The settings on record: higher = more signal, called active from +8 up or from −8 down.
Assay [15] in a line: PSAC antagonists in infected red cells, primary screen, cell-based, P. falciparum Indochina, OD700, 18 h (AID 1157). The settings on record: P. falciparum Indochina infected erythrocytes, osmotic lysis OD700, 18 h; higher = more signal, called active from +8 up or from −8 down.
The nature of assay [16]: modulators of S6 phosphorylation in cells, primary screen, cell-based, A549, cytoblot, luminescence, serum-stimulated (AID 1158).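 Further: serum-stimulated A549 lung adenocarcinoma cells; signal is phosphorylated S6 detected by cytoblot immunostaining with HRP secondary.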 The settings on record: A549 phospho-S6 cytoblot, 5 h, higher = more signal.
Assay [17] concerns the target NADPH oxidase 2 (Homo sapiens) (UniProt P04839). The assay is described as follows: NOX2-dependent H2O2 signal modulators, primary screen, NOX inhibitor project, cell-based, HEK293-NOX2, PMA-stimulated, Amplex Red fluorescence (AID 1159). Further: test concentration not given here. The settings on record: 45 min, higher = more signal, called active from +8 up or from −8 down.
The target of assay [18] is NADPH oxidase 4 (Homo sapiens) (UniProt Q9NPH5). The assay is described as follows: NOX4-dependent H2O2 signal modulators, primary screen, NOX inhibitor project, cell-based, HEK293-NOX4, tetracycline-induced, Amplex Red fluorescence (AID 1160). The settings on record: 45 min, higher = more signal, called active from +8 up or from −8 down.
The target of assay [19] is NADPH oxidase 5 (Homo sapiens) (UniProt Q96PH1). The assay is described as follows: NOX5-dependent H2O2 signal modulators, primary screen, NOX inhibitor project, cell-based, HEK293-NOX5, Amplex Red fluorescence (AID 1161). The settings on record: HEK293-NOX5, ionomycin, 45 min, higher = more signal.
The nature of assay [20]: A549 cell viability effects, profiling panel, calcein-AM fluorescence, 48 h, basal (AID 1162). Further: test concentration not given here. The settings on record: higher = more signal.

Calls of active or inactive are those of the source.

Torsin-1A (Homo sapiens), sequence (O14656 whole entry, looked up): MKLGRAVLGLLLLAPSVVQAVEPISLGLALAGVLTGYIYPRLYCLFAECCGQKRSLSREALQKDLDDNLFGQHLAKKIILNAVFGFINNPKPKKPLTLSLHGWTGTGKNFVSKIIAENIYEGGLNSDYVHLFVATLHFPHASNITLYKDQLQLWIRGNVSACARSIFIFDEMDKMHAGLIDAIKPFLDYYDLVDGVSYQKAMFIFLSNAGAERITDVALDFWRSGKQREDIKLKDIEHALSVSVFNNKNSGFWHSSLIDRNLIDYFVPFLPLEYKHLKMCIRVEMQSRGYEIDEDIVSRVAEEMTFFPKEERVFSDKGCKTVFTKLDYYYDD
NADPH oxidase 2 (Homo sapiens), sequence (P04839 whole entry, looked up): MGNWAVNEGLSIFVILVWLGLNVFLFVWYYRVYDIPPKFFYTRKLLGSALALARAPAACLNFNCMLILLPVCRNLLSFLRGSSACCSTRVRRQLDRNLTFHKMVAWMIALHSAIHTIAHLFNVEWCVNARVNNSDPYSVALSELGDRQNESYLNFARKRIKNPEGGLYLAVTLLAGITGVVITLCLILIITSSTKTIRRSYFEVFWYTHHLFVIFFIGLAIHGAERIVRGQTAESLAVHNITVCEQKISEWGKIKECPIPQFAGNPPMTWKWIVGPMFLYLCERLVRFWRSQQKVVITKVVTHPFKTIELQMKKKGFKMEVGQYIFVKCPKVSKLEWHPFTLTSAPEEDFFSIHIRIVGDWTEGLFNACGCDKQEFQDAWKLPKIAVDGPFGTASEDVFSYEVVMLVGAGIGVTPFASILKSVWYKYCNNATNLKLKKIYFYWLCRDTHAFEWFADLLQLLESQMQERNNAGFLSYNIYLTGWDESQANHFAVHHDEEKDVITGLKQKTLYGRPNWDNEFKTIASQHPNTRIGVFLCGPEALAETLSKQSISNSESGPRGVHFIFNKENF
NADPH oxidase 5 (Homo sapiens), sequence (Q96PH1 whole entry, looked up): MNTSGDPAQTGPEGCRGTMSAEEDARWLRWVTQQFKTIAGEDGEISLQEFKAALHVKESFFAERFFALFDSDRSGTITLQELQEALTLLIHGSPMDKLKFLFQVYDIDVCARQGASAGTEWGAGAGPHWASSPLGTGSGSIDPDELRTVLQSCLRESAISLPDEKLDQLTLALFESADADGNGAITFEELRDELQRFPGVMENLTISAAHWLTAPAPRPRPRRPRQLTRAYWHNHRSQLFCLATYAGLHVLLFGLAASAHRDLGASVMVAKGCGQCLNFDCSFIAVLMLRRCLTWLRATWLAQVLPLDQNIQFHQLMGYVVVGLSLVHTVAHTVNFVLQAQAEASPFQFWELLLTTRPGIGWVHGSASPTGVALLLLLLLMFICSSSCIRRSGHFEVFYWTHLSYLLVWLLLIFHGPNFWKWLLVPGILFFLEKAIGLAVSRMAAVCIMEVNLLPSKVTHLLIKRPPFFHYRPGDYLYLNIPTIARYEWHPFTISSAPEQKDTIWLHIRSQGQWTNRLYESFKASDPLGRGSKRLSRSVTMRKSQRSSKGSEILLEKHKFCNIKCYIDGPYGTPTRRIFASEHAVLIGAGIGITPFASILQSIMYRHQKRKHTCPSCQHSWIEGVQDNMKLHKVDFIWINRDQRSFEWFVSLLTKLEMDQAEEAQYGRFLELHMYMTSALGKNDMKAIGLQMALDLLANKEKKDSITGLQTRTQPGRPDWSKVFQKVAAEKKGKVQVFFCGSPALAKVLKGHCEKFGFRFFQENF
NADPH oxidase 4 (Homo sapiens), sequence (Q9NPH5 whole entry, looked up): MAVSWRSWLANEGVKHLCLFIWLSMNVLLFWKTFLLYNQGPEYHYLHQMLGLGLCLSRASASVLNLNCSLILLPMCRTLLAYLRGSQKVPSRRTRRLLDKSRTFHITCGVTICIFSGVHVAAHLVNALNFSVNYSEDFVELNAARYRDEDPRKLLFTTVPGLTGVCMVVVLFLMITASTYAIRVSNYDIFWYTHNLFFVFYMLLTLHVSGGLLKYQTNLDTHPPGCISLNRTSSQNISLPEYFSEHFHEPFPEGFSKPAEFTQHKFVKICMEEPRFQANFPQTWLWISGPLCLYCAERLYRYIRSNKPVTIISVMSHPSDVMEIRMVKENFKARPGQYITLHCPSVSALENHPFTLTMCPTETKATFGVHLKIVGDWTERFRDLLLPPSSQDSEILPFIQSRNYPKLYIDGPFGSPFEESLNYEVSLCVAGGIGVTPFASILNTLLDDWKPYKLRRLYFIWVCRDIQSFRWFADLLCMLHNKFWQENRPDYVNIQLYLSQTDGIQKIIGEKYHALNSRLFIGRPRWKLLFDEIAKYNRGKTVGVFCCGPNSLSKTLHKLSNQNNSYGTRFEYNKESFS
Streptavidin (Streptomyces avidinii), sequence (P22629 whole entry, looked up): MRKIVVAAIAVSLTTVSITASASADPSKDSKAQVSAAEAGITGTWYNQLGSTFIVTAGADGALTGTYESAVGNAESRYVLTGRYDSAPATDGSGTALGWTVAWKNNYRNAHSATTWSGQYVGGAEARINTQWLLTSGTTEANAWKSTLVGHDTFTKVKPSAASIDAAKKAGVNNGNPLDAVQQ

For `CC(CO)N1C(=O)[C@@H]2C3C(=O)OCCC/C=C\[C@H]3OC23C=CCN(Cc2ccccc2)C(=O)[C@@H]13` (stereo not given in full), the composite z-score is -0.146 in [1]; -1.03 in assay [5]; -0.31 in assay [6]; -0.462 in [7]; -0.276 in [8]; 0.194 in [9]. Also, the composite z-score in assay [11] is -0.24. Further, the z-score in assay [2] is -0.182 (inactive); in [3] it was -0.753 (inactive); in assay [4] it was -0.954 (inactive); in assay [10], 2.52 (inactive); in assay [12] it was 0.38 (inactive); in assay [13], -0.999 (inactive). The z-score in [14] is -0.513 (inactive); in assay [15], -0.899 (inactive); in assay [16] it was 0.467; in assay [17] it was 0.456 (inactive); in assay [18] it was -0.322 (inactive); in [19], 1.36. For the same compound, in assay [20], the z-score was 1.59.
As to `COc1c(C)cc(-c2cc3c(c(CCc4ccccc4)n2)[Si](C(C)C)(C(C)C)OC3)cc1C`, the composite z-score in assay [1] is -0.0652; in assay [5] it was -0.0683; in assay [6], 0.0659; in assay [7], 0.367; in assay [8], 0.362; in assay [9], 0.981. In [11], this compound returned a composite z-score of 0.112. The z-score in assay [2] is 0.236 (inactive); in assay [3], 0.12 (inactive); in assay [4], -0.867 (inactive); in assay [10], 2.56 (inactive); in assay [12], 1.18 (inactive); in [13], -0.803 (inactive). Also, the z-score was -0.428 (inactive) in assay [14]; -1.57 (inactive) in assay [15]; 0.663 in [16]; 0.726 (inactive) in [17]; 0.907 (inactive) in assay [18]; -0.11 in [19]. In addition, in [20], the z-score was 0.483.
For the compound `C[N+](C)(C)CCCCNC(=O)[C@@H]1C[C@@H]2C(=O)NCC(=O)N2[C@@H]1c1cccc(OCCO)c1`, the composite z-score amounted to 0.857 in assay [1]; 0.461 in assay [5]; 0.124 in [6]; 1.87 in assay [7]; 1.1 in assay [8]; 2.16 in assay [9]. In [11], this compound yielded a composite z-score of -0.221. Further, the z-score in [2] is -1.08 (inactive); in assay [3], -0.939 (inactive); in assay [4], -0.689 (inactive); in assay [10], 1.78 (inactive); in assay [12], 2.68 (inactive); in [13] it was -1.12 (inactive). Besides, the z-score in assay [14] was -2.75 (inactive); in assay [15], -1.98 (inactive); in assay [16], 0.855; in assay [17], -1.42 (inactive); in [18], -0.57 (inactive); in assay [19], 0.766. The z-score in [20] is 1.59.
With `C=CC[C@]1(C(=O)N2CCCCC2)COC(c2ccc(OCCCO)cc2)=N1`, the composite z-score in assay [1] was 0.0945; in assay [5], -0.712; in assay [6], -0.128; in assay [7], -0.273; in assay [8], -0.204; in [9], 0.0166. Further, the composite z-score in assay [11] was 0.0391. Besides, the z-score was -4.06 (inactive) in assay [2]; 1.08 (inactive) in assay [3]; -1.78 (inactive) in assay [4]; 0.924 (inactive) in assay [10]; 24.9 (active) in [12]; 12 (active) in assay [13]. Besides, the z-score in assay [14] was 4.37 (inactive); in [15], 0.866 (inactive); in [16], 0.826; in assay [17], -3.2 (inactive); in assay [18], -0.256 (inactive); in [19], -3.57. In [20], the z-score is -1.48.
As to `COc1ccc([Si](C)(C)[C@@H]2[C@@H](CC(=O)N3CCC[C@H]3CO)O[C@]3(C(=O)N(Cc4ccc(I)cc4)c4ccccc43)[C@H]2C)cc1`, the composite z-score is 0.229 in [1]; 0.983 in assay [5]; -0.109 in assay [6]; 0.626 in [7]; 0.199 in assay [8]; 0.646 in [9]. The compound also came in with a composite z-score in assay [11] of 0.0677. The z-score is -4.55 (inactive) in [2]; 0.105 (inactive) in [3]; -1.86 (inactive) in assay [4]; 1.97 (inactive) in assay [10]; 5.17 (inactive) in [12]; 0.0509 (inactive) in assay [13]. Besides, the z-score in assay [14] was -0.7 (inactive); in assay [15], -1.17 (inactive); in assay [16], 2.62; in [17], 2.26 (inactive); in assay [18], 0.932 (inactive); in assay [19] it was 4. Moreover, the z-score in [20] was -0.298.

Values taken from PubChem BioAssay.
